Measurements published in PubChem BioAssay (NCI).
About 83,000 compounds went through this panel and 20% of them were active in at least one assay; those are over-represented in the sample as a whole.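 The endpoint reported here, percent growth, reads 100 for growth as untreated, 0 for no net growth and -100 for all cells dead.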 Unmarked numbers belong to inactive results. Active and inactive are the calls of the source. How the source made its calls: active means growth percent below 10; inactive means the rest.

Legend:
Assay in all cases: NCI-60 one-dose screen, 48 h (100 = growth as untreated, 0 = no growth, -100 = all killed)
Conditions in all cases: 10 µM unless noted
[1] = system: MOLT-4 leukemia
[2] = system: SR leukemia
[3] = system: RPMI-8226 leukemia
[4] = system: OVCAR-8 ovarian
[5] = system: OVCAR-5 ovarian
[6] = system: OVCAR-4 ovarian
[7] = system: SK-OV-3 ovarian
[8] = system: IGROV1 ovarian
[9] = system: OVCAR-3 ovarian
[10] = system: HS 578T breast
[11] = system: NCI/ADR-RES ovarian
[12] = system: T-47D breast
[13] = system: BT-549 breast
[14] = system: MDA-MB-435 melanoma
[15] = system: SW-620 colon
[16] = system: MCF7 breast
[17] = system: HCT-116 colon
[18] = system: HCC-2998 colon
[19] = system: KM12 colon

SMILES | growth [1] | growth [2] | growth [3] | growth [4] | growth [5] | growth [6] | growth [7] | growth [8] | growth [9] | growth [10] | growth [11] | growth [12] | growth [13] | growth [14] | growth [15] | growth [16] | growth [17] | growth [18] | growth [19]
CCC(=O)Nc1ccc(Cl)c(Cl)c1 | 97.9% | 95.5% | 106% | 100% | 92.9% | 118% | 104% | 104% | 107% | 110% | 102% | 87.3% | 113% | 107% | 101% | 93.1% | 99.1% | 93.9% | 99.9%
CC(=O)OC[C@]1(C)C=C2C(=O)[C@](C)(O)C3(CC3)C(C)=C2[C@H]1O | 12.2% | 9.64% (active) | 75.8% | -0.446% (active) | -14.4% (active) | -9.54% (active) | -40.4% (active) | -31.1% (active) | -29.4% (active) | -21.5% (active) | -18.7% (active) | -8.92% (active) | -42.4% (active) | -24.1% (active) | 0.025% (active) | 1.05% (active) | 0.12% (active) | -59.8% (active) | 10.4%
CC[C@H](C)[C@H](NC(=O)c1ccccn1)C(=O)N(C)[C@H](C[C@@H](OC(C)=O)c1nc(C(=O)N[C@@H](Cc2ccccc2)C[C@H](C)C(=O)OC)cs1)C(C)C | 19.5% | 4.97% (active) | 19.9% | 22.6% | 49.6% | 47.8% | 41.2% | 28.4% | -22.5% (active) | -1.12% (active) | 16.1% | 80.7% | 24.2% | -25.3% (active) | 25.7% | 21.2% | 9.41% (active) | 23.9% | 10.2%
O=C(CC1(O)C(=O)Nc2ccccc21)c1ccc(C(=O)NCC2CCC3(CC2)OOC2(CCCCC2)OO3)cc1 (configuration not stated) | 58.4% | 10.8% | 48.1% | 45.3% | 106% | 71.9% | 81.2% | 41% | 74.1% | 91.9% | 86.9% | 31.8% | 80.1% | 81.6% | 86.4% | 62.9% | 65.9% | 106% | 77.4%
Cc1cc(C)cc(Nc2nc3c(s2)CC[C@@]2(C)C3=CC[C@@H]3[C@@H]2CC[C@]2(C)C(=O)CC[C@@H]32)c1 | 10.3% | 12.5% | 4.21% (active) | 50.4% | 93.3% | 70% | 79.8% | 85.2% | 23.8% | 58.3% | 74.5% | 28.9% | 47.2% | 72.8% | 37.8% | 16.9% | 6.21% (active) | 94.2% | 55.5%
COC(=O)[C@H](Cc1c[nH]c2ccccc12)NC(=O)[C@@H](OC)[C@@H]1Cc2cc3cc(OC4CC(OC5CC(O)C(O)C(C)O5)C(O)C(C)O4)c(C)c(O)c3c(O)c2C(=O)[C@H]1OC1CC(OC2CC(OC3CC(C)(O)C(O)C(C)O3)C(O)C(C)O2)C(O)C(C)O1 (some centres not stated) | 0.755% (active) | 4.93% (active) | -5.61% (active) | 11% | 15.3% | 0.345% (active) | 18.2% | 23.4% | 4.79% (active) | -13.6% (active) | 76.7% | 8.07% (active) | -53.4% (active) | -71.9% (active) | 6.98% (active) | 5.98% (active) | 3.71% (active) | -46.8% (active) | 0.363% (active)
COc1cc(/C=C/[N+](=O)[O-])cc(OC)c1 | 7.52% (active) | -12.3% (active) | -24.1% (active) | 13.8% | 13.8% | 47.6% | 71.7% | 9.88% (active) | -30.3% (active) | 40.9% | 11.3% | -1.67% (active) | -49.7% (active) | -46.4% (active) | -10.5% (active) | -59.1% (active) | -68.3% (active) | -79.7% (active) | -23.7% (active)
CC1=C2[C@@H](CC1)[C@]1(C)O[C@@](C(C)C)(C[C@H]1O)[C@H]2OC(=O)C1CC1c1ccccc1 (some centres not stated) | 63.4% | 92.4% | 58.2% | 71.8% | 97.5% | 91.8% | 90.6% | 96.2% | 100% | 95.5% | 77.4% | 53.4% | 81.4% | 98.4% | 101% | 92.2% | 90.7% | 115% | 92%
CCOC(=O)[C@@H](C)C[C@H](Cc1ccccc1)NC(=O)c1csc([C@@H](C[C@H](C(C)C)N(C)C(=O)[C@@H](NC(=O)[C@H]2CCCCN2C)C(C)(C)C)OC(C)=O)n1 | 7.61% (active) | 3.63% (active) | 11.9% | 6.71% (active) | 32.3% | 42.7% | 13.2% | 18.1% | -6.79% (active) | 6.42% (active) | 6.69% (active) | 62.7% | -27.2% (active) | -66.4% (active) | 26.2% | 13.8% | 2.35% (active) | -2.49% (active) | 3.85% (active)
O[C@H](CN1CC1)[C@@H](O)CN1CC1 | 32.8% | 16.9% | 88% | 55% | 103% | 93.1% | 49.5% | 93.9% | 101% | 97.1% | 56.3% | 48% | 81.9% | 78.3% | 64.4% | 41.7% | 66.3% | 97% | 91.5%
COC(=O)N[C@H]1CCc2c(Br)c(OC)c(OC)c(OC)c2-c2ccc(SC)c(=O)cc21 | 3.15% (active) | -9.73% (active) | -3.46% (active) | 14.8% | 35.9% | 24.7% | 33.1% | 9.6% (active) | -40.5% (active) | 1.22% (active) | 7.33% (active) | 50.5% | 17.1% | -55.7% (active) | 17.5% | 12.8% | 3.67% (active) | 17.2% | -4.65% (active)
CCCC(=O)O[C@@H]1C[C@H]2C[C@@H](O[C@@H]3O[C@@H](C)[C@@H](O)[C@@H](O)[C@H]3OC)C[C@@H](C[C@@H](C)/C=C/C=C\C[C@@H]3O[C@@H](C[C@@H]3C)[C@@H](O)C[C@H]3C[C@@]1(O)C(=O)O3)O2 | 37.5% | 85.9% | 27.3% | 41.1% | 74.5% | 25.4% | 52.4% | 70.1% | 59.8% | 96.7% | 67.6% | 17.4% | 46.9% | 59.1% | 87.4% | 25.7% | 56.3% | 59.4% | 65.3%
O=C(CC1(O)C(=O)N(Cc2ccccc2)c2ccc(Br)cc21)c1ccc(C(=O)NCC2CCC3(CC2)OOC2(CCCCC2)OO3)cc1 (configuration not stated) | -37.3% (active) | -40.7% (active) | -7.69% (active) | -40.9% (active) | 12.4% | -34.1% (active) | 83.4% | -36.2% (active) | -84.1% (active) | 22.6% | -44.8% (active) | -29.2% (active) | 33.9% | 4.94% (active) | -16.5% (active) | 31.5% | 35.5% | 102% | -57.5% (active)
